# Assay results reported in PubChem BioAssay (Tox21).
# Values joined by “and” are separate entries in the source; they are usually repeats but may differ in a detail not shown here. Equal values may be shown once. Inconclusive results are not listed. Entries that show only a call come without a potency. Active and inactive are the calls of the source. Unless noted, calls follow the shape of the dose curve; as a rule, active = well fitted curve in the direction sought with a large enough effect in the repeat runs; inconclusive = weak or mixed curves; inactive = no such curve, though single readings can be large; an effect the other way counts as inactive or inconclusive.
# Key:
# [1] = qHTS assay to identify small molecule agonists of the hypoxia (HIF-1) signaling pathway - cell viability counter screen (AID 1224844; calls by dose curve; also: nearly all actives have a fitted effect of over 50% in size)
# Procedure, shortened: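 Cytotoxicity measured by CellTiter-Glo ATP luminescence in the wells also read for beta-lactamase signal. Cells were HRE-bla ME-180 (2,000/well, 0.5% dialyzed FBS), exposed to compounds for 17 h at 37C.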
# [2] = qHTS assay to identify small molecule agonists of H2AX (AID 1224845; active = well fitted activation curve with a large enough effect in the signal ratio in the repeat runs, not every such curve was filed as active; the % refers to the signal ratio)
# Procedure, shortened: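 Phospho-H2AX Ser139 measured by HTRF (ex 320 nm; em 665 and 620 nm) after 24 hr antibody incubation. Compounds, 15 concentrations, 0.76% DMSO, were applied to CHO-K1 cells for 3hr at 37C before lysis.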
# [3] = qHTS assay to identify small molecule agonists of the hypoxia (HIF-1) signaling pathway (AID 1224846; active = well fitted activation curve with a large enough effect in the signal ratio in the repeat runs, not every such curve was filed as active; the % refers to the signal ratio)
# Procedure, shortened: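 Compounds added to ME-180 cells carrying hypoxia-response-element beta-lactamase reporter (0.5% dialyzed FBS, 5 h preplating), 17 h at 37C; agonist activity detected by CCF4-AM B/G FRET read-out.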
# [4] = qHTS assay to identify small molecule agonists of H2AX - cell viability counter screen (AID 1224847; calls by dose curve; also: top concentration of the series differs between compounds; nearly all actives have a fitted effect of over 30% in size)
# Procedure, shortened: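 Compounds tested at 15 concentrations were incubated 3 hr at 37C with wild-type CHO-K1 cells; cellular ATP-based luminescence (CellTiter-Glo) indicated viability.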
# [5] = qHTS RealTime-Glo MT Cell Viability Assay in HepG2 cells - 24 hour (AID 1224867); also: nearly all actives have a fitted effect of over 50% in size
# Procedure, shortened: (§1)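 HepG2 cells (600/well) were dispensed with RealTime-Glo reagents, incubated 5 h at 37 °C, then treated with compounds in DMSO for up to 40 h. Nonlytic NanoLuc luminescence reflecting viable cells was read at each stated time point.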
# [6] = A CellTox Green Cytotoxicity Assay to monitor cytotoxicity in HEK293 cells - 0 hour (AID 1224869); also: nearly all actives have a fitted effect of over 50% in size
# Procedure, shortened: (§2)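 Fluorescence from a DNA-binding dye excluded by viable cells was measured repeatedly in the same HEK293 wells (600 cells/well) during continuous compound exposure at 37 C. Each assay gives one read point: 0, 8, 16, 24, 32 or 40 h.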
# [7] = qHTS RealTime-Glo MT Cell Viability Assay in HepG2 cells - 40 hour (AID 1224870); also: nearly all actives have a fitted effect of over 50% in size
# Procedure, shortened: (§3)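 Real-time viability: cells seeded at 600 per well together with NanoLuc and cell-permeant prosubstrate, compounds added after 5 h incubation. Luminescence tracked at 0, 8, 16, 24, 32 and 40 h of exposure.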
# [8] = A CellTox Green Cytotoxicity Assay to monitor cytotoxicity in HEK293 cells - 40 hour (AID 1224871); also: nearly all actives have a fitted effect of over 45% in size
# Procedure, shortened: as §2
# [9] = qHTS RealTime-Glo MT Cell Viability Assay in HEK293 cells - 16 hour (AID 1224872)
# Procedure, shortened: (§4)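 HEK293 cells seeded with NanoLuc/prosubstrate reagent, rested 5 h at 37 C, then dosed and kept at 37 C up to 40 h. Nonlytic real-time luminescence from viable cells read at 0, 8, 16, 24, 32 and 40 h.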
# [10] = qHTS RealTime-Glo MT Cell Viability Assay in HepG2 cells - 8 hour (AID 1224873); also: nearly all actives have a fitted effect of over 55% in size
# Procedure, shortened: as §3
# [11] = qHTS RealTime-Glo MT Cell Viability Assay in HEK293 cells - 40 hour (AID 1224874); settings: RealTime-Glo luminescence; max response: stronger effect = lower value; also: nearly all actives have a fitted effect of over 50% in size
# Procedure, shortened: (§5)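 Luminescence, which tracks viable cell number through reduction of the prosubstrate to a NanoLuc substrate, was read over continuous 37 C culture. Cells (600/well) were premixed with reagent and rested 5 h before 23 nL of compound in DMSO was pinned.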
# [12] = A CellTox Green Cytotoxicity Assay to monitor cytotoxicity in HEK293 cells - 24 hour (AID 1224875); also: nearly all actives have a fitted effect of over 45% in size
# Procedure, shortened: as §2
# [13] = A CellTox Green Cytotoxicity Assay to monitor cytotoxicity in HepG2 cells - 16 hour (AID 1224876); also: nearly all actives have a fitted effect of over 45% in size
# Procedure, shortened: (§6)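 Real-time cytotoxicity: fluorescence of a cell-impermeant cyanine dye binding DNA of dead HepG2 cells, measured repeatedly (0–40 h) during compound exposure at 37 C. Cells seeded 600/well with reagent, dosed after 5 h.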
# [14] = qHTS RealTime-Glo MT Cell Viability Assay in HepG2 cells - 32 hour (AID 1224877); also: nearly all actives have a fitted effect of over 55% in size
# Procedure, shortened: as §1
# [15] = A CellTox Green Cytotoxicity Assay to monitor cytotoxicity in HepG2 cells - 24 hour (AID 1224878); also: nearly all actives have a fitted effect of over 45% in size
# Procedure, shortened: as §6
# [16] = A CellTox Green Cytotoxicity Assay to monitor cytotoxicity in HepG2 cells - 40 hour (AID 1224879); also: nearly all actives have a fitted effect of over 40% in size
# Procedure, shortened: as §6
# [17] = qHTS RealTime-Glo MT Cell Viability Assay in HEK293 cells - 0 hour (AID 1224880)
# Procedure, shortened: as §5
# [18] = qHTS assay to identify small molecule antagonists of the estrogen related receptor (ERR) signaling pathway from Tox21 library (AID 1224848); also: nearly all actives have a fitted effect of over 50% in size; also: potency is read from the fitted curve at half-maximal effect
# Procedure, shortened: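 ERR cell line, 2,000 cells/well. 6 h settle, then compound (DMSO) added; 18 h at 37 C; ONE-Glo luminescence after 30 min RT.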
# [19] = qHTS assay to identify small molecule agonists of the estrogen related receptor (ERR) signaling pathway from Tox21 library (AID 1224849; calls by dose curve; also: nearly all actives have a fitted effect of over 15% in size); settings: ERR reporter cell line, ONE-Glo luciferase, 18 h
# Procedure, shortened: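 Luminescent agonist read-out (One-Glo, 30-minute room-temperature incubation) following 18-hour compound treatment at 37 C of the ERR cell line, which had been plated 6 hours before dosing.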
# [20] = qHTS RealTime-Glo MT Cell Viability Assay in HEK293 cells - 32 hour (AID 1224868)
# Procedure, shortened: as §4
smiles,measurement,setting,value
C=C(C)C(=O)OCC(C)O (stereo unspecified),Potency,[1],inactive
same,Potency,[2],inactive
same,outcome,[3],inactive
same,Potency,[4],inactive
same,Potency,[5],inactive
same,Potency,[6],inactive
same,Potency,[7],inactive
same,Potency,[8],inactive
same,Potency,[9],inactive
same,Potency,[10],inactive
same,max response,[11],1.34% (inactive) and 8.53% (inactive) and -3.84% (inactive)
same,Potency,[12],inactive
same,Potency,[13],inactive
same,Potency,[14],inactive
same,Potency,[15],inactive
same,Potency,[16],inactive
same,Potency,[17],inactive
COc1ccc(C(Cl)=C(c2ccc(OC)cc2)c2ccc(OC)cc2)cc1,Potency,[1],inactive
same,Potency,[2],inactive
same,outcome,[3],inactive
same,Potency,[4],inactive
same,Potency,[18],21.6 µM (active) and 27.3 µM (active) and 26.6 µM (active)
same,"activity change, positive = activation",[19]; at 42.5 µM (top of the series),-32.5% (inactive)
same,"activity change, positive = activation",[19]; at 92.4 µM (top of the series),-45.8% (inactive) and -43.7% (inactive)
same,Potency,[5],inactive
same,Potency,[20],inactive
same,Potency,[6],inactive
same,Potency,[7],inactive
same,Potency,[8],inactive
same,Potency,[9],inactive
same,max response,[11],-17.7% (inactive)
same,Potency,[12],inactive
same,Potency,[13],inactive
same,Potency,[14],inactive
same,Potency,[15],inactive
same,Potency,[16],inactive
same,Potency,[17],inactive
CN(C)C(=O)Nc1ccc(Cl)c(Cl)c1,Potency,[1],inactive
same,Potency,[2],inactive
same,outcome,[3],inactive
same,Potency,[4],inactive
same,Potency,[18],inactive
same,"activity change, positive = activation",[19]; at 42.5 µM (top of the series),-0.767% (inactive)
same,"activity change, positive = activation",[19]; at 92.4 µM (top of the series),-14.1% (inactive) and -8.37% (inactive)
same,Potency,[5],inactive
same,Potency,[20],inactive
same,Potency,[6],inactive
same,Potency,[7],inactive
same,Potency,[8],inactive
same,Potency,[9],inactive
same,Potency,[10],inactive
same,max response,[11],-20.7% (inactive)
same,Potency,[12],inactive
same,Potency,[13],inactive
same,Potency,[14],inactive
same,Potency,[15],inactive
same,Potency,[16],inactive
same,Potency,[17],inactive
CCCCNC(=O)NS(=O)(=O)c1ccc(C)cc1,Potency,[1],inactive
same,Potency,[2],inactive
same,Potency,[4],inactive
same,Potency,[18],inactive
same,"activity change, positive = activation",[19]; at 42.5 µM (top of the series),4.14% (inactive)
same,"activity change, positive = activation",[19]; at 92.4 µM (top of the series),-14.4% (inactive) and 0.897% (inactive)
same,Potency,[5],inactive
same,Potency,[6],inactive
same,Potency,[7],inactive
same,Potency,[8],inactive
same,Potency,[9],inactive
same,Potency,[10],inactive
same,max response,[11],-2.16% (inactive) and 5.08% (inactive) and 4.55% (inactive)
same,Potency,[12],inactive
same,Potency,[13],inactive
same,Potency,[14],inactive
same,Potency,[15],inactive
same,Potency,[16],inactive
same,Potency,[17],inactive
NS(=O)(=O)c1cc2c(cc1Cl)NCNS2(=O)=O,Potency,[1],inactive
same,Potency,[2],inactive
same,Potency,[4],inactive
same,Potency,[18],inactive
same,"activity change, positive = activation",[19]; at 42.5 µM (top of the series),-0.0876% (inactive)
same,"activity change, positive = activation",[19]; at 92.4 µM (top of the series),0.0385% (inactive) and 5.11% (inactive)
same,Potency,[5],inactive
same,Potency,[6],inactive
same,Potency,[7],inactive
same,Potency,[8],inactive
same,Potency,[9],inactive
same,Potency,[10],inactive
same,max response,[11],0.173% (inactive) and -4.85% (inactive) and 1.86% (inactive)
same,Potency,[12],inactive
same,Potency,[13],inactive
same,Potency,[14],inactive
same,Potency,[15],inactive
same,Potency,[16],inactive
same,Potency,[17],inactive
